Test results as given in PubChem BioAssay AID1044 (The Scripps Research Institute Molecular Screening Center, 2008).
In all, about 16,000 compounds went through this assay and about 240 (1.5%) were called active. The entries come from a sample that favours actives as a whole. Values without a mark were called inactive. No stated cut-off is given here; in the data, active means activation above about 80%; inactive means the rest.

Each compound was assayed against Sphingosine 1-phosphate receptor 1 (Homo sapiens) (UniProt P21453) (assay: S1P1 (human) receptor agonism (AID 1044)). Conditions: S1P1 agonist cell-based reporter assay; at 4.5 µM; stronger effect = higher value.
Sequence of Sphingosine 1-phosphate receptor 1 (Homo sapiens) (P21453 whole entry, looked up): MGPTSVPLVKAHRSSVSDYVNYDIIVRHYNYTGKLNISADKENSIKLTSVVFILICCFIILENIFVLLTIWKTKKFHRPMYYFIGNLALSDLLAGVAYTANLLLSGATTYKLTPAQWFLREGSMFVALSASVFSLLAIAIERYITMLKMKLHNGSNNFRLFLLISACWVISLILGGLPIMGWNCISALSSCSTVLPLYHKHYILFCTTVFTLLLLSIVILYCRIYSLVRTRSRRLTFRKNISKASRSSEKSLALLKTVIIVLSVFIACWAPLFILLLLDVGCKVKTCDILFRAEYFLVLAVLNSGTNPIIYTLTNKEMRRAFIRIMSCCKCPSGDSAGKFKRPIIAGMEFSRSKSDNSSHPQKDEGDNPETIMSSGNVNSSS

First: Cc1cc(Cl)ccc1NC(=S)NNC(=S)Nc1ccc(F)cc1
Second: CC(=O)Nc1ccc(F)cc1F
The activation of the first is higher: 25.2% for the first, -19.4% for the second.

Compared with `Cc1onc(-c2ccccc2)c1C(=O)Sc1ccc(C(F)(F)F)cn1`, `Cc1cc(C(F)(F)F)nc2c(-c3noc(-c4ccccc4)n3)cnn12` is higher in activation: -5.64% for the first, 23.9% for the second.

First: CC(=O)c1ccc(NC(=O)OC2CCSC2)cc1 (centres undefined)
Second: N/C(=N\OS(=O)(=O)c1ccc(C(F)(F)F)cc1)C1CSCCS1 (centres undefined)
The activation of the first is lower: -3.04% for the first, 6.24% for the second.

Compared with `O=S(=O)(c1ccccc1)c1cc(C(F)(F)F)cc(C(F)(F)F)c1`, `O=C(NCc1ccc(F)cc1F)c1cc(C(F)(F)F)cc(C(F)(F)F)c1` is lower in activation: 1.62% for the first, -5.72% for the second.

Compared with `O=c1oc2c3ccccc3c3oc(=O)sc3c2s1`, `c1ccc2sc(-c3csc(-c4ccc5c(c4)OCCO5)n3)nc2c1` is lower in activation: 11% for the first, 7.46% for the second.

First: CN(C)c1ccc(C=Nc2ccc(S(N)(=O)=O)cc2)cc1
Second: Cc1[nH]ncc1S(=O)(=O)c1ccc(Cl)cc1
The activation of the first is lower: -3.85% for the first, 2.45% for the second.

First: CC1(C)CCc2cc(-c3ccnc(SCC(=O)c4ccccc4)n3)ccc2O1
Second: COc1ccc(/C=C(\NC(=O)c2ccccc2)C(=O)N/N=C/c2ccc3c(c2)OCO3)cc1
The activation of the first is lower: -11.3% for the first, 7.34% for the second.

Compared with `O=c1cc(-c2ccccc2)cc(-c2ccccc2)o1`, `O=C(NCc1cc2ccccc2s1)C1CN(C(c2ccccc2)c2ccccc2)C1` is lower in activation: -7.4% for the first, -7.79% for the second.

Compared with `O=C(O)CC(CC(=O)Oc1ccccc1N1CCCCC1)c1ccccc1` (centres undefined), `O=C(CCN1CCN(C(c2ccccc2)c2ccccc2)CC1)c1ccccc1` is higher in activation: -2.68% for the first, 1.07% for the second.

First: CC1CC(NC(=O)/C(C#N)=C/c2ccc[nH]2)CC(C)(C)C1 (centres undefined)
Second: CC(C)S(=O)(=O)c1cscc1N/C=C(/C#N)C(=O)c1cccs1
The activation of the first is lower: -5.85% for the first, 21.3% for the second.

Going from `O=C(Nc1ccc(F)cc1OC(F)(F)F)N1CCC(O)CC1` to `O=C(Nc1cc2ccccc2s1)N1CCN(Cc2c(F)cccc2Cl)CC1`, the activation rises from -2.84% to 8.18%.

Going from `Cc1nc2cc3c(cc2s1)OCO3` to `O=C1COCC(=O)N1c1ccc2c(c1)OCO2`, the activation falls from 2.86% to -5.13%.

Going from `COCn1nnc2ccccc21` to `Cn1c(=O)c(C#N)cn(-c2ccccc2)c1=O`, the activation falls from 1.03% to -15.9%.

Compared with `CC1(C)CC(=O)C(N=Nc2c(F)cccc2F)=C(O)C1`, `CCc1cccc(C)c1N(C(C)=O)C1=NCCC(=O)S1` is lower in activation: 7.55% for the first, -5.03% for the second.

Going from `CC(C)c1ccc(NNS(=O)(=O)c2ccc(Cl)c(Cl)c2)cc1` to `CC(C)NC(=O)NNc1c(Cl)cncc1Cl`, the activation rises from -3.29% to 8.17%.

Compared with `Cc1cc(C2=CSC3=NCCN23)ccc1Cl`, `CO/N=C(/C)c1ccc2c(c1)CCO2` is lower in activation: 8.4% for the first, -16.7% for the second.

Compared with `CN(C)/C=C/C(=O)c1cc(C(C)(C)C)cc(C(C)(C)C)c1O`, `CN(C)/C=N/NC(=O)c1nc(-c2cccc(-n3cccc3)c2)no1` is lower in activation: 19.8% for the first, -6.62% for the second.

Going from `CCCCNC(=O)OCCSCCS(=O)(=O)c1ccc(Cl)cc1` to `CCOC(=O)O/N=C(\N)c1ccc(Cl)cc1`, the activation rises from -12.4% to 3.02%.

First: Nc1[nH]c(=O)nc2nc[nH]c12
Second: Cc1cc(CNC(=O)c2cc(C)n(C)n2)no1
The activation of the first is lower: -5.12% for the first, 0.51% for the second.

Going from `N#Cc1sccc1Br` to `O=[N+]([O-])c1ccc(-c2ccc(I)cc2)cc1`, the activation rises from -1.57% to 1.05%.

Going from `CCOC(=O)C/C(N)=C(\C#N)C(=O)OCC` to `O=[N+]([O-])c1cc(C(F)(F)F)ccc1OCCO`, the activation rises from -0.14% to 8.3%.

Going from `Cc1nc(-c2cccnc2)nc(N2CCCN(Cc3ccc(F)cc3)CC2)c1Cl` to `O=C(CSc1nnc(-c2ccncc2)n1Cc1ccccc1)Nc1nnc(-c2ccco2)s1`, the activation rises from -19.4% to 4.05%.

First: O=C1/C(=C/c2ccc3c(c2)OCO3)CCC/C1=C\c1ccc2c(c1)OCO2
Second: S=C(NNC(=S)NC1CC2C=CC1C2)NC1CC2C=CC1C2 (centres undefined)
The activation of the first is higher: 11.5% for the first, -6.61% for the second.

For `CC1(C)C=Cc2cc(-c3noc(-c4ccccc4)n3)ccc2O1`, the activation was 96.3% (active).
For `CC(=O)Nc1ccc(S(=O)(=O)NNc2c(Cl)cncc2Cl)cc1Cl`, the activation was 80.4% (active).
With `O=C(/C(=N\N=C\c1ccc2c(c1)OCO2)c1ccccc1)c1ccccc1` the activation was 101% (active).
